Assay results: PubChem BioAssay (NCATS)
Results filed as inconclusive are left out. Calls of active or inactive are those of the source. Calls follow the shape of the dose curve; as a rule, active = well fitted inhibition curve with a large enough effect; inconclusive = small, poorly fitted or top-dose-only effect; inactive = flat fitted curve, though single readings scatter.

system: astro; experiment: Drug repurposing screens with cells derived from glioblastoma tumor samples (AID 1345199); conditions: viability, ATP luminescence, 48 h; series mostly up to 45.9 µM; also: nearly all actives have a fitted effect of over 40% in size
Description: CD133+ cells were isolated from GBM patient biopsies and cultured as neurospheres. Neurospheres from four patients were used to screen the NCATS pharmaceutical collection (NPC) library of approved drugs and bioactive compounds. […] The neurospheres were incubated with drugs for 48 hours in 1536-well format, then assayed with an ATP content cell viability assay. […] These hits were cherry picked to confirm activity in the four original GBM lines screened plus three other slower growing GMB lines (unable to yield enough cells for a full primary screen). Variable activities of the confirmed primary hits in the different GBM patient lines were observed. The patient line 206 responded to the greatest number of compounds and line 923 responded to the least amount of active compounds.

| SMILES | outcome |
| --- | --- |
| CCCCCC(N)=O | inactive |
| CCOc1ccccc1O[C@H](c1ccccc1)[C@H]1CNCCO1 | inactive |
| CCOC(=O)OC(C)OC(=O)[C@@H]1N2C(=O)[C@@H](NC(=O)[C@H](N)c3ccccc3)[C@H]2SC1(C)C (stereo not given in full) | inactive |
| CCCCOC(=O)c1ccc(N)cc1 | inactive |
| O=C1c2cccc(O)c2C(=O)c2c(O)cccc21 | inactive |
| CC(CN(C)C)C(C)(O)Cc1ccc(Cl)cc1 (stereo not given) | inactive |
| CC(=O)N1C[C@H](O)C[C@H]1C(=O)O | inactive |
| O=C(/C=C/c1ccc(O)c(O)c1)O[C@@H]1C[C@@](OC(=O)/C=C/c2ccc(O)c(O)c2)(C(=O)O)C[C@@H](O)[C@@H]1O | inactive |
| COC(=O)N/N=C/c1c[n+]([O-])c2ccccc2[n+]1[O-] | inactive |
| C[n+]1ccccc1/C=N/O | inactive |
| OCC(O)CS (stereo not given) | inactive |
| O=c1[nH]c2cc(C(F)(F)F)c(N3CCOCC3)cc2n(CP(=O)(O)O)c1=O | inactive |
| CC(C)CCCC(C)CCCC(C)CCCCC(C)CCCC(C)CCCC(C)C (stereo not given) | inactive |
| CC(C)NC[C@@H](O)COc1ccc(CC(N)=O)cc1 | inactive |
| CC(=O)N[C@@H](CC(C)C)C(=O)O | inactive |
| CC1(C)[C@@H](OC(=O)CCC(=O)O)CC[C@]2(C)[C@H]3C(=O)C=C4[C@@H]5C[C@@](C)(C(=O)O)CC[C@]5(C)CC[C@@]4(C)[C@]3(C)CC[C@@H]12 | inactive |
| Cc1onc(-c2ccccc2)c1-c1ccc(S(N)(=O)=O)cc1 | inactive |
| CCN(CC)S(=O)(=O)c1ccc(C(=O)O)cc1 | inactive |
| CC(=O)OCC(=O)[C@@]1(O)CC[C@H]2[C@@H]3CCC4=CC(=O)C=C[C@]4(C)[C@@]3(F)[C@@H](O)C[C@@]21C | inactive |
| NNc1nnc(NN)c2ccccc12 | inactive |

| SMILES | outcome |
| --- | --- |
| CC(=O)Nc1cccc(O)c1 | inactive |
| CC[C@H](C)[C@H](N)C(=O)O | inactive |
| NC(N)=NS(=O)(=O)c1ccc(N)cc1 | inactive |
| O=C(O)/C=C/c1ccc(Cn2ccnc2)cc1 | inactive |
| O=C(O)c1ccc(OCCCOc2ccc(C(=O)O)cc2)cc1 | inactive |
| CCCCCCCC(=O)OCC(COC(=O)CCCCCCC)OC(=O)CCCCCCC | inactive |
| O[C@@H]1CO[C@H]2[C@@H]1OC[C@@H]2O | inactive |
| COc1ccccc1Oc1c(NS(=O)(=O)c2ccc(C(C)(C)C)cc2)nc(-c2ncccn2)nc1OCCO | inactive |
| CC(C)=CCC/C(C)=C/CO | inactive |
| O=S1(=O)OC(c2ccc(O)cc2)(c2ccc(O)cc2)c2ccccc21 | inactive |
| OC(CCN1CCCC1)(c1ccccc1)C1CCCCC1 (stereo not given) | inactive |
| Cc1ccsc1C(=CCCN1CCC[C@@H](C(=O)O)C1)c1sccc1C | inactive |
| CCOC(=O)[C@H](CCc1ccccc1)N[C@@H](C)C(=O)N1CCC[C@H]1C(=O)O | inactive |
| Nc1c2c(nc3c1CCC3)CCCC2 | inactive |
| O=C(CCBr)N1CCN(C(=O)CCBr)CC1 | inactive |
| CCN(CC)C(=O)c1cccc(C)c1 | inactive |
| O=C(O)c1ccc[n+]([O-])c1 | inactive |
| NC(=O)N[C@@H](CCC(=O)O)C(=O)O | inactive |
| CNc1c2c(nn1C)CCCC2 | inactive |
| NS(=O)(=O)c1cc2c(cc1C(F)(F)F)NCNS2(=O)=O | inactive |
